The values that follow come from PubChem BioAssay (Tox21).

The nature of test [1]: Nuclear factor erythroid 2-related factor 2/antioxidant responsive element (Nrf2/ARE) small molecule agonists: qHTS cell viability counter screen in human keratinocytes (AID 1919968; active means well fitted curve in the direction sought with a large enough effect in the repeat runs; an effect the other way counts as inactive or inconclusive; further: nearly all actives have a fitted effect of over 55% in size). In a few lines:
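CellTiter-Fluor fluorescence, read 1 h after reagent, gave viability in the same wells as the ARE-luciferase assay. KeratinoSens cells (1,500/well) had 23 h compound exposure at 37 C/5% CO2 following 5 h plating.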

Test [2] in a line: Nuclear factor erythroid 2-related factor 2/antioxidant responsive element (Nrf2/ARE) small molecule agonists: luciferase reporter gene qHTS assay in human keratinocytes (AID 1919969). Further: nearly all actives have a fitted effect of over 35% in size. Further: potency means the concentration at half of the fitted maximal effect. In general terms: In a reporter assay the amount or activity of a reporter protein is the signal.
The target in test [3] is Gonadotropin-releasing hormone receptor (Homo sapiens) (UniProt P30968). In words: Human gonadotropin-releasing hormone receptor (GnRHR) small molecule agonists, calcium flux assay in GnRHR-HEK293 cells (AID 1920063). Further: nearly all actives have a fitted effect of over 35% in size. The method in brief: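 Agonist mode: compounds at 15 concentrations, in triplicate, went onto calcium dye-loaded GnRHR-HEK293 cells. Intracellular calcium was then followed as 480/540 nm fluorescence at 1 s intervals over 3 min.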
Sequence of Gonadotropin-releasing hormone receptor (Homo sapiens) (P30968 whole entry, looked up): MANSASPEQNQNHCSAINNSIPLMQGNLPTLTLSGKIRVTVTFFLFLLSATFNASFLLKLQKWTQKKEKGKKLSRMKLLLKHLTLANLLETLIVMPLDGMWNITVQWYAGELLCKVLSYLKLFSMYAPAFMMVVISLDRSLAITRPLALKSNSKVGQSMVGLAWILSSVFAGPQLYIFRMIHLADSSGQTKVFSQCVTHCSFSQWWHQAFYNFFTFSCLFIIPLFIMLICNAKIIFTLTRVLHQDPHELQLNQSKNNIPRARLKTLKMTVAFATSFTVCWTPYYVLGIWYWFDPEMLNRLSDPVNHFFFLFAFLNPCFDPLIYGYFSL
Background: Calcium assays in cells follow changes in intracellular calcium, usually with a dye or a luminescent sensor.

For test [4], the target named is KiSS-1 receptor (Homo sapiens) (UniProt Q969F8). Put plainly: Human kisspeptin (KISS1R) small molecule agonists, calcium flux assay in KISS1R-HEK293 cells (AID 1920064; active means well fitted curve in the direction sought with a large enough effect in the repeat runs; an effect the other way counts as inactive or inconclusive). In a few lines: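 Agonist mode: intracellular calcium rise tracked at 1 s intervals over 3 min (480/540 nm) immediately after compound addition to dye-loaded KISS1R-HEK293 stable cells. Each compound tested at 15 concentrations in triplicate.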
Sequence of KiSS-1 receptor (Homo sapiens) (Q969F8 whole entry, looked up): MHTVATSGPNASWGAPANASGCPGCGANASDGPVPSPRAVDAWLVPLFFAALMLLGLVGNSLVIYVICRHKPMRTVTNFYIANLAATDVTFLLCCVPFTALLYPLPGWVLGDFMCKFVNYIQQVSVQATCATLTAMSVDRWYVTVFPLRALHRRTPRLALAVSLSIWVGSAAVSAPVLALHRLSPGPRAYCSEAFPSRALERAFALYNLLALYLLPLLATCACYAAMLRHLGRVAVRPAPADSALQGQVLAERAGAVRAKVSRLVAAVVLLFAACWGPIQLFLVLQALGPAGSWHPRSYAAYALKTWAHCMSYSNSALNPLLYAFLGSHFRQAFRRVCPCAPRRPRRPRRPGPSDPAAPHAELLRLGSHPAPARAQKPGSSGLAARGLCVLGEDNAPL

The nature of test [5]: G protein-coupled receptor (GPCR) small molecule agonists, calcium flux assay: HEK293 wild type cell line counter screen (AID 1920065). The method in brief: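 Calcium flux counter screen: compound added in agonist mode at 15 concentrations in triplicate to dye-loaded parental HEK293 cells. Fluorescence (480/540) read kinetically for 3 min; ATP served as positive control.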

Test [6] is described as follows: p53 small molecule agonists, cell-based qHTS assay with human liver microsomes (AID 1963577).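 Further: p53 response element beta-lactamase reporter cells with liver microsomes plus NADPH.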 The method in brief:
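Reporter activation was measured by LiveBLAzer fluorescence intensity in p53RE-bla cells, which had been exposed to compounds for 16 h at 37 C alongside 0.5 mg/mL human liver microsomes and 0.5 mg/mL NADPH (final concentrations).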
For orientation: qHTS replaces the single test concentration by a dilution series.

A short description of test [7]: p53 small molecule agonists, cell-based qHTS assay with rat liver microsomes (AID 1963578). In a few lines:
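Compound in DMSO added to p53RE-bla cells 5 h post-plating; rat microsomes/NADPH 0.5 mg/mL final; 16 h, 37 C; LiveBLAzer 2 h RT.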

A short description of test [8]: p53 small molecule agonists, cell-based qHTS assay with human liver microsomes: qHTS cell viability counter screen (AID 1963579). Further: nearly all actives have a fitted effect of over 45% in size. In a few lines: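 HLM-supplemented (0.5 mg/mL final) and NADPH-supplemented (0.5 mg/mL final) p53RE-bla cultures, 4,000 cells per well, were dosed with compounds in DMSO for 16 h at 37 C; luminescent ATP detection (CellTiter-Glo, 30 min, room temperature) quantified surviving cells.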

Test [9] is described as follows: p53 small molecule agonists, cell-based qHTS assay with rat liver microsomes: qHTS cell viability counter screen (AID 1963580). Further: nearly all actives have a fitted effect of over 45% in size. In a few lines:
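Cytotoxicity counter screen: intracellular ATP measured by CellTiter-Glo luminescence in the same wells as the beta-lactamase reporter read, on HCT-116 p53RE-bla cells exposed 16 h at 37 C to compounds with rat liver microsomes and NADPH, each 0.5 mg/mL final.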

Test [10] can be described thus: p53 small molecule agonists, cell-based qHTS assay: qHTS cell viability counter screen (AID 1963581). Further: nearly all actives have a fitted effect of over 45% in size. In a few lines:
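Counter screen read by CellTiter-Glo luminescence (ATP content, 30 min at room temperature), run in the same wells as the beta-lactamase reporter read. HCT-116 p53RE-bla cells saw compounds for 16 h at 37 C.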

Test [11] can be described thus: p53 small molecule agonists, cell-based qHTS assay (AID 1963582; active means well fitted activation curve with a large enough effect in the signal ratio in the repeat runs, not every such curve was filed as active; the % refers to the signal ratio). In a few lines: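 Read-out is beta-lactamase FRET fluorescence after 2 h at room temperature with LiveBLAzer B/G substrate. p53 response element-bla cells were treated 16 h at 37 C with compounds in DMSO, added 5 h after seeding.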
For test [12], the target named is 5-hydroxytryptamine receptor 2A (Homo sapiens) (UniProt P28223). In words: 5-hydroxytryptamine receptor 2A (HTR2A) small molecule agonists, cell-based qHTS assay (AID 1963587). Further: nearly all actives have a fitted effect of over 30% in size. In a few lines:
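CHO cells stably expressing human HTR2A, plated 18 h, loaded with calcium dye 1 h at 37 C. Agonist mode: compounds added and intracellular calcium fluorescence recorded kinetically for 2 min at 1 sec intervals.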

The target in test [13] is Muscarinic acetylcholine receptor M1 (Homo sapiens) (UniProt P11229). Put plainly: Cholinergic receptor muscarinic 1 (CHRM1) small molecule antagonists, cell-based qHTS assay (AID 1963588). Further: nearly all actives have a fitted effect of over 40% in size. The method in brief:
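Compounds were tested at 15 concentrations in three independent runs. Dye-loaded CHRM1-CHO cells were exposed 5 min at room temperature before stimulation by acetylcholine added at 50nM. Intracellular calcium was read kinetically on FDSS for 3 min.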

Test [14] shares this target. Put plainly: Cholinergic receptor muscarinic 1 (CHRM1) small molecule agonists, cell-based qHTS assay (AID 1963589). Further: nearly all actives have a fitted effect of over 35% in size. The method in brief: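 Agonist-mode calcium-flux screen: compounds at 15 concentrations, three independent runs, were pin-transferred onto dye-loaded human CHRM1-CHO cells. Fluorescence was then recorded kinetically every second over minutes.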
Test [15] concerns the target Beta-2 adrenergic receptor (Homo sapiens) (UniProt P07550). In words: Adrenergic beta2 receptor (ADRB2) small molecule antagonists, cell-based qHTS assay (AID 1963592). Further: series mostly up to about 92 µM; nearly all actives have a fitted effect of over 50% in size. In a few lines: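 Assay format: CHO-ADRB2 cells, 18-20hr seeding at 37C/5% CO2, then compound plus 1nM isoproterenol agonist mix for 0.5hr RT. Homogeneous time-resolved fluorescence cAMP detection after 1hr, expressed as 665/615 nm ratio.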

For test [16] the target is unchanged. In words: Adrenergic beta2 receptor (ADRB2) small molecule agonists, cell-based qHTS assay (AID 1963593).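 Further: CHO cells stably overexpressing human ADRB2.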 In a few lines:
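CHO cells stably over-expressing ADRB2 were plated overnight at 37C, then dosed with compounds plus a stimulation mix containing 100uM IBMX and 25uM Ro-20-1724 for 0.5hr at room temperature. cAMP was measured by HTRF competition, 1hr.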

The target in test [17] is D(2) dopamine receptor (Homo sapiens) (UniProt P14416). In words: Dopamine D2 receptor (DRD2) small molecule agonists, cell-based qHTS assay (AID 1963594). Further: nearly all actives have a fitted effect of over 35% in size. In a few lines:
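HEK293 cells stably expressing human DRD2, pre-treated with PDE inhibitor Ro20-1724 (0.1 mM final) and compound 10 min at room temperature, then stimulated with NKH477 (200nM […]) for 30 min. cAMP read by HTRF (665/620 nm).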

Test [18] shares this target. Put plainly: Dopamine D2 receptor (DRD2) small molecule antagonists, cell-based qHTS assay (AID 1963595; active means well fitted inhibition curve with a large enough effect in the signal ratio in the repeat runs, with a control signal flat; the % refers to the signal ratio). The method in brief:
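Cells were plated and grown for 24 h at 37 °C. Ro20-1724 (0.1 mM final) went in first, then compound for 10 min. NKH477 (200 nM) with quinpirole (12 nM) followed for 30 min at RT, then HTRF detection reagents for 1 h.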

The nature of test [19]: cAMP Responsive Elements (CRE) small molecule agonists, cell-based qHTS assay (AID 1963590). The method in brief: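 Agonist mode: compound added to CRE-bla HEK 293T cells (2,000/well, 18 h after plating) for 3 h at 37 C/5% CO2. Reporter activity detected via FRET beta-lactamase substrate, 2 h room-temperature loading.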
Test [20] can be described thus: cAMP Responsive Elements (CRE) small molecule antagonists, cell-based qHTS assay (AID 1963591; active means well fitted inhibition curve with a large enough effect in the signal ratio in the repeat runs, not every such curve was filed as active; the % refers to the signal ratio). The method in brief: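 Antagonist mode: compounds are added alongside the adenylyl cyclase activator NKH477 (0.25 uM final) to CRE-bla HEK293T cells for 3 h. LiveBLAzer FRET substrate, 2 h at room temperature, reports bla expression.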

Unmarked numbers belong to inactive results. Inconclusive results are not listed. Active and inactive are the calls of the source. Unless noted, the call rests on the fitted dose curve.

Sequence of D(2) dopamine receptor (Homo sapiens) (P14416 whole entry, looked up): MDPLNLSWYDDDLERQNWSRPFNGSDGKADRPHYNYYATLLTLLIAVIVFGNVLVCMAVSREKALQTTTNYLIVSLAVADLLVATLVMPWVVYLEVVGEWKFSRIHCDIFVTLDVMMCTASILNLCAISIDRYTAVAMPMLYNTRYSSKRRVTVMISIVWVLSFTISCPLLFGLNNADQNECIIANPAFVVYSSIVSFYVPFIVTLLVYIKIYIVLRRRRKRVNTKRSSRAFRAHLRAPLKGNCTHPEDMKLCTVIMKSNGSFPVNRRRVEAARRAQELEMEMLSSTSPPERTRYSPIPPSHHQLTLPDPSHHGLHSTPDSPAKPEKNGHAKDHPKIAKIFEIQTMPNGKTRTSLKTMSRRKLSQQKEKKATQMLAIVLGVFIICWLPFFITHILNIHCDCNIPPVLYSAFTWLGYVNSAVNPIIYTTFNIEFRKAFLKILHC
Sequence of Muscarinic acetylcholine receptor M1 (Homo sapiens) (P11229 whole entry, looked up): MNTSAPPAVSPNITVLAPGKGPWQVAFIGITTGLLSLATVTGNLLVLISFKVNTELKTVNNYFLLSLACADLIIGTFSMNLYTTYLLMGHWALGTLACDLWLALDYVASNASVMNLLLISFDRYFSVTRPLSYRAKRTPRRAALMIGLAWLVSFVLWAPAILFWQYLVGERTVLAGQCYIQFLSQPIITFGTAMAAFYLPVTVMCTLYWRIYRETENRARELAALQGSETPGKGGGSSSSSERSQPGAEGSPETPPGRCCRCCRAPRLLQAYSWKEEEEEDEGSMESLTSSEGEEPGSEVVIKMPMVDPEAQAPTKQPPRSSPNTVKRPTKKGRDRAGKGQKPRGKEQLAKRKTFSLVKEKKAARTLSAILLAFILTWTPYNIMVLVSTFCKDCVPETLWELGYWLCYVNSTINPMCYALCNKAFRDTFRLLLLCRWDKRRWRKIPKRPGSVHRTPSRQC
Sequence of Beta-2 adrenergic receptor (Homo sapiens) (P07550 whole entry, looked up): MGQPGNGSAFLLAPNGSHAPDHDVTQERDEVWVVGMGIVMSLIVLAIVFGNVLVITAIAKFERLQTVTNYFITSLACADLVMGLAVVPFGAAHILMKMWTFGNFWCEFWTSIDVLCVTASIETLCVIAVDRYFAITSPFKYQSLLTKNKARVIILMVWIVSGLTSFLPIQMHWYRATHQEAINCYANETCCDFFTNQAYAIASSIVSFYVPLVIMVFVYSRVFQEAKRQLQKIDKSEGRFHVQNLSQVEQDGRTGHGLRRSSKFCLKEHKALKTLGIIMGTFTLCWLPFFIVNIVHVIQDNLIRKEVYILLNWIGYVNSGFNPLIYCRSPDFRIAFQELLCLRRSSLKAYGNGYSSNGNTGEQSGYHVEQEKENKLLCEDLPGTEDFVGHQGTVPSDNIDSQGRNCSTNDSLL
Sequence of 5-hydroxytryptamine receptor 2A (Homo sapiens) (P28223 whole entry, looked up): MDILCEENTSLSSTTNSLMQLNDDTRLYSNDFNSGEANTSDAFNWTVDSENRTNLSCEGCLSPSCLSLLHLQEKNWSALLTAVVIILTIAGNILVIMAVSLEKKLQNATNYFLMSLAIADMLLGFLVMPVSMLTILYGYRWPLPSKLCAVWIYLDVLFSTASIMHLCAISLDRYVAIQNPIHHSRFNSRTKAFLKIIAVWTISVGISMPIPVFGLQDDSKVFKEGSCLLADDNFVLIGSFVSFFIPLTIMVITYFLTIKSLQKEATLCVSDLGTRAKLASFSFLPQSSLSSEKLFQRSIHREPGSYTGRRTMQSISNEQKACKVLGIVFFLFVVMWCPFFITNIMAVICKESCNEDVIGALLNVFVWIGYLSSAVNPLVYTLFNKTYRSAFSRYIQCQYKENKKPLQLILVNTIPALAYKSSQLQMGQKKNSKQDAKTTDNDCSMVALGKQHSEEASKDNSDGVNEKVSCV

Take `CCCCCCCCCCCCCCCCCCN(C)C`: the Potency entry in test [1], in test [2], in test [3], in test [6], in test [7] and in [8] was “inactive” throughout. Besides, the Potency entry in test [9], in test [10], in test [11], in test [12], in test [13] and in test [14] was “inactive” throughout. In addition, the Potency result in [15], in test [16], in [17] and in test [18] was “inactive” each time. Further, the outcome in test [4] and in test [5] was inactive.
For `CC(C)c1ccc2oc3nc(N)c(C(=O)O)cc3c(=O)c2c1`, the Potency entry in test [1], in [3], in test [6], in [7], in test [8] and in [9] was “inactive” throughout. The Potency result in test [10], in [11], in test [12], in test [13], in [14] and in test [15] was “inactive” in each case. The Potency entry in [16], in test [17] and in test [18] was “inactive” in each case. In [2], the Potency was 944 nM (active). Besides, the result in test [4] and in test [5] was inactive.
With `Cc1nnc(C(=O)NC(C)(C)c2nc(C(=O)NCc3ccc(F)cc3)c(O)c(=O)n2C)o1`, the Potency result in [1], in test [2], in test [3], in test [6], in [7] and in test [8] was “inactive” throughout. Besides, the Potency entry in test [9], in test [10], in test [11], in test [12], in test [13] and in test [14] was “inactive” throughout. The Potency entry in test [15], in test [16] and in test [18] was “inactive” each time. The outcome in test [4] and in test [5] was inactive.
Consider `CN(C)CC/C=C1/c2ccccc2COc2ccc(CC(=O)O)cc21`, for which the Potency entry in test [1], in [2], in test [3], in test [6], in [7] and in [8] was “inactive” in each case. Further, the Potency entry in [9], in [10], in [11], in [12], in test [14] and in [19] was “inactive” each time. Further, the Potency result in [20], in test [15], in [17] and in test [18] was “inactive” each time. The result in test [4] and in [5] was inactive.
As to `CCCCC(CC)COC(=O)CCCCCCCCC(=O)OCC(CC)CCCC` (configuration not stated), the Potency entry in test [1], in [2], in test [3], in [6], in [7] and in test [8] was “inactive” in each case. Further, the Potency result in test [9], in [10], in [11], in [12], in [19] and in test [20] was “inactive” each time. Also, the Potency result in test [15], in test [16], in [17] and in [18] was “inactive” in each case. Also, the outcome in test [4] and in test [5] was inactive.
`CCC(=O)O[C@]1(C(=O)COC)[C@@H](C)C[C@H]2[C@@H]3CCC4=CC(=O)C=C[C@]4(C)C3(F)[C@@H](O)C[C@@]21C` (some centres not stated): the Potency result in test [1], in [2], in test [3], in test [6], in test [7] and in [8] was “inactive” in each case. Also, the Potency result in test [9], in test [10], in test [11], in test [12], in test [13] and in [14] was “inactive” throughout. Further, the Potency entry in [15] and in test [18] was “inactive” in each case. For the same compound, the result in test [4] and in [5] was inactive.
Take `Nc1ccc(Cl)cc1[N+](=O)[O-]`: the Potency result in [1], in test [2], in test [3], in test [6], in test [7] and in test [8] was “inactive” in each case. For the same compound, the Potency result in test [9], in test [10], in test [11], in [12], in test [13] and in test [19] was “inactive” throughout. For the same compound, the Potency result in test [20], in test [15] and in [17] was “inactive” throughout. The outcome in test [4] and in test [5] was inactive.
